Reference: PubChem BioAssay (NCATS)
Records with an inconclusive call do not appear. Activity calls are given as the source filed them. The call rests on the fitted dose curve; in most records, active means well fitted curve in the direction sought with a large enough effect; inconclusive means small, poorly fitted or top-dose-only effect, or another doubt; inactive means no such curve, though single readings can be large; an effect the other way counts as inactive or inconclusive. Non-standard residues stand in square brackets, D forms with d. Residues, ends and D or L forms follow the SMILES beside them. *: point of attachment. Nva = CCC[C@H](N)C(=O)O; Cbz = O=C(OCc1ccccc1)*

Test: qHTS of pediatric cancer cell lines to identify multiple opportunities for drug repurposing: Confirmatory screen for OHS-50 cells (AID 1347128);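 further: compound exposure lasted 48 h at 37 degrees C; nearly all actives have a fitted effect of over 55% in size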
Conditions: OHS-50 osteosarcoma cells viability; series mostly up to 45.9 µM
Outline: (§1)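 Viability after 48 h compound treatment at 37C, 500-1,000 cells/well, read as ATP luminescence with CellTiter-Glo. Primary screens used 11-point (MIPE, 0.78 nM-46 µM) or 8-point (NPC, 0.59 nM-46 µM) final concentrations; follow-up screens used 11-point dilutions.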
Potency means the concentration at half of the fitted maximal effect.

| Compound | Potency |
| --- | --- |
| CC(C(C)N1CC(=O)NC(=O)C1)N1CC(=O)NC(=O)C1 (centres undefined) | inactive |
| O=C(C=CC#Cc1cccc(NS(=O)(=O)c2ccccc2)c1)NO | 5850 nM (active) |
| Nc1nc2c(c(=O)[nH]1)N(C=O)[C@H](CNc1ccc(C(=O)N[C@@H](CCC(=O)O)C(=O)O)cc1)CN2 | inactive |
| CCS(=O)(=O)Nc1ccc2[nH]c(O)c(C(=Nc3ccc(CN4CCCCC4)cc3)c3ccccc3)c2c1 | 5220 nM (active) |
| CCc1cc(C(C)=NOCc2ccc(C3CCCCC3)c(C(F)(F)F)c2)ccc1CN1CC(C(=O)O)C1 | 23300 nM (active) |
| C=Cc1c(C)c2cc3nc(cc4[nH]c(cc5nc(cc1[nH]2)C(C)=C5CCC(=O)O)c(CCC(=O)OC)c4C)[C@@]1(C)C3=CC=C(C(=O)OC)[C@H]1C(=O)OC | inactive |
| CC(C)(N)c1ccc(-c2nc3ccccc3nc2-c2ccccc2)cc1 | 369 nM (active) |
| CCN(CC)CCNC(=O)c1c(C)[nH]c(C=C2C(=O)Nc3ccc(F)cc32)c1C | 10700 nM (active) |
| CNC(=O)Nc1ccc(-c2nc(N3CC4CCC(C3)O4)c3cnn(C4CCC5(CC4)OCCO5)c3n2)cc1 | 3290 nM (active) |
| FC(F)c1nc2ccccc2n1-c1nc(N2CCOCC2)nc(N2CCOCC2)n1 | 1650 nM (active) |
| COc1cc2c(cc1OC)[C@@H]1C(=O)c3ccc4c(c3O[C@@H]1CO2)C=CC(C)(C)O4 | inactive |
| Nc1ncn([C@@H]2O[C@H](CO)[C@@H](O)[C@@H]2O)c(=O)n1 | 5850 nM (active) |
| CS(=O)(=O)N1CCc2c(-c3cnc(N)nc3)nc(N3CCOCC3)nc21 | 2930 nM (active) |
| CC(C)(O)Cn1c(NC(=O)c2ccc(-c3cn[nH]c3)s2)nc2cc(CN3CCOCC3)ccc21 | 827 nM (active) |
| C=C1C(=CC=C2CCC[C@]3(C)[C@@H]([C@H](C)CCCC(C)(C)O)CC[C@@H]23)C[C@@H](O)C[C@@H]1O | inactive |
| COC(=O)[C@@H]1[C@H]2C[C@@H]3c4[nH]c5ccccc5c4CCN3C[C@@H]2CC[C@@H]1O | inactive |

| Compound | Potency |
| --- | --- |
| CC(C)C[C@H](NC(=O)CNC(=O)c1cc(Cl)ccc1Cl)B1OC(=O)CC(CC(=O)O)(C(=O)O)O1 (some centres undefined) | 585 nM (active) |
| C[C@H](NCc1ccc2c(c1)nc(NC(=O)c1ccc(-c3cn[nH]c3)s1)n2CCc1ccccc1)C(C)(C)C | 1470 nM (active) |
| C[C@@H](Oc1ccc2[nH]nc(C=Cc3cnn(CCO)c3)c2c1)c1c(Cl)cncc1Cl | 4140 nM (active) |
| CC(C)C[C@H](NC(=O)[C@@H](NC(=O)c1cccc(-c2ccccc2)n1)[C@@H](C)O)B(O)O | 131 nM (active) |
| CC(C=CC(=O)NO)=C[C@@H](C)C(=O)c1ccc(N(C)C)cc1 | 1470 nM (active) |
| COC(=O)C=CC(=O)OC | inactive |
| C[C@@]12C(=O)OC(=O)[C@@]1(C)C1CCC2O1 | 4650 nM (active) |
| Cc1ccc([N+](=O)[O-])cc1S(=O)(=O)N(C)N=Cc1cnc2ccc(Br)cn12 | 465 nM (active) |
| CC(=O)NCC(=O)N1[C@H]2CC[C@H]1c1cc(Nc3ncc(C(F)(F)F)c(NC4CCC4)n3)ccc12 | 2610 nM (active) |
| COC1=C2C[C@@H](C)C[C@H](OC)[C@@H](O)[C@@H](C)C=C(C)[C@H](OC(N)=O)[C@@H](OC)C=CC=C(C)C(=O)NC(=CC1=O)C2=O | 4650 nM (active) |
| CCC[C@@H](C=O)NC(=O)[C@H](CC(C)C)NC(=O)[C@H](CC(C)C)NC(=O)OCc1ccccc1 (Cbz-Leu-Leu-[Nva]-aldehyde) | 2330 nM (active) |
| Cc1cnc(Nc2ccc(CN3CCOCC3)cc2)nc1Nc1cccc(S(=O)(=O)NC(C)(C)C)c1 | 5220 nM (active) |
| C=CC(=O)N1CCc2ccc(-n3c(=O)ccc4cnc5ccc(-c6cnn(C)c6)cc5c43)cc21 | 7370 nM (active) |
| O=C1NC(=O)C(=Cc2ccc3nccc(-c4ccncc4)c3c2)S1 | 7370 nM (active) |
| O=S(=O)(O)CCSSCCS(=O)(=O)O | inactive |

Test: qHTS of pediatric cancer cell lines to identify multiple opportunities for drug repurposing: Confirmatory screen for SK-N-SH cells (AID 1347129);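 further: cells exposed to compound for 48 h before viability read; nearly all actives have a fitted effect of over 60% in size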
Conditions: SK-N-SH neuroblastoma cell viability; series mostly up to 46.1 µM
Outline: as §1

| Compound | Potency |
| --- | --- |
| CC(C(C)N1CC(=O)NC(=O)C1)N1CC(=O)NC(=O)C1 (centres undefined) | inactive |
| O=C(C=CC#Cc1cccc(NS(=O)(=O)c2ccccc2)c1)NO | 4180 nM (active) |
| Nc1nc2c(c(=O)[nH]1)N(C=O)[C@H](CNc1ccc(C(=O)N[C@@H](CCC(=O)O)C(=O)O)cc1)CN2 | inactive |
| CCS(=O)(=O)Nc1ccc2[nH]c(O)c(C(=Nc3ccc(CN4CCCCC4)cc3)c3ccccc3)c2c1 | 332 nM (active) |
| C=Cc1c(C)c2cc3nc(cc4[nH]c(cc5nc(cc1[nH]2)C(C)=C5CCC(=O)O)c(CCC(=O)OC)c4C)[C@@]1(C)C3=CC=C(C(=O)OC)[C@H]1C(=O)OC | inactive |
| CCN(CC)CCNC(=O)c1c(C)[nH]c(C=C2C(=O)Nc3ccc(F)cc32)c1C | 9590 nM (active) |
| CNC(=O)Nc1ccc(-c2nc(N3CC4CCC(C3)O4)c3cnn(C4CCC5(CC4)OCCO5)c3n2)cc1 | 1320 nM (active) |
| FC(F)c1nc2ccccc2n1-c1nc(N2CCOCC2)nc(N2CCOCC2)n1 | 2350 nM (active) |
| Nc1ncn([C@@H]2O[C@H](CO)[C@@H](O)[C@@H]2O)c(=O)n1 | 16600 nM (active) |
| CS(=O)(=O)N1CCc2c(-c3cnc(N)nc3)nc(N3CCOCC3)nc21 | 2640 nM (active) |
| CC(C)(O)Cn1c(NC(=O)c2ccc(-c3cn[nH]c3)s2)nc2cc(CN3CCOCC3)ccc21 | 1320 nM (active) |
| C=C1C(=CC=C2CCC[C@]3(C)[C@@H]([C@H](C)CCCC(C)(C)O)CC[C@@H]23)C[C@@H](O)C[C@@H]1O | inactive |
| COC(=O)[C@@H]1[C@H]2C[C@@H]3c4[nH]c5ccccc5c4CCN3C[C@@H]2CC[C@@H]1O | inactive |
| CC(C)C[C@H](NC(=O)CNC(=O)c1cc(Cl)ccc1Cl)B1OC(=O)CC(CC(=O)O)(C(=O)O)O1 (some centres undefined) | inactive |
| C[C@H](NCc1ccc2c(c1)nc(NC(=O)c1ccc(-c3cn[nH]c3)s1)n2CCc1ccccc1)C(C)(C)C | 833 nM (active) |
| C[C@@H](Oc1ccc2[nH]nc(C=Cc3cnn(CCO)c3)c2c1)c1c(Cl)cncc1Cl | inactive |
| CC(C)C[C@H](NC(=O)[C@@H](NC(=O)c1cccc(-c2ccccc2)n1)[C@@H](C)O)B(O)O | 59 nM (active) |
| CC(C=CC(=O)NO)=C[C@@H](C)C(=O)c1ccc(N(C)C)cc1 | 2960 nM (active) |
| COC(=O)C=CC(=O)OC | inactive |
| C[C@@]12C(=O)OC(=O)[C@@]1(C)C1CCC2O1 | 5900 nM (active) |
| Cc1ccc([N+](=O)[O-])cc1S(=O)(=O)N(C)N=Cc1cnc2ccc(Br)cn12 | 235 nM (active) |
| CC(=O)NCC(=O)N1[C@H]2CC[C@H]1c1cc(Nc3ncc(C(F)(F)F)c(NC4CCC4)n3)ccc12 | 2090 nM (active) |
| COC1=C2C[C@@H](C)C[C@H](OC)[C@@H](O)[C@@H](C)C=C(C)[C@H](OC(N)=O)[C@@H](OC)C=CC=C(C)C(=O)NC(=CC1=O)C2=O | 2350 nM (active) |
| CCC[C@@H](C=O)NC(=O)[C@H](CC(C)C)NC(=O)[C@H](CC(C)C)NC(=O)OCc1ccccc1 (Cbz-Leu-Leu-[Nva]-aldehyde) | 1320 nM (active) |
| Cc1cnc(Nc2ccc(CN3CCOCC3)cc2)nc1Nc1cccc(S(=O)(=O)NC(C)(C)C)c1 | 5260 nM (active) |
| C=CC(=O)N1CCc2ccc(-n3c(=O)ccc4cnc5ccc(-c6cnn(C)c6)cc5c43)cc21 | 5900 nM (active) |
| O=C1NC(=O)C(=Cc2ccc3nccc(-c4ccncc4)c3c2)S1 | 4180 nM (active) |
| O=S(=O)(O)CCSSCCS(=O)(=O)O | inactive |
